Reference: PubChem BioAssay
Activity calls are given as the source filed them.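 The calls were made as follows: active = normalized viability below 100% at a tested concentration; inactive = the rest.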

Assay: drug combination growth inhibition, ovarian cancer – cell-based, oncology-focused library, rucaparib conditional, profiling panel (AID 1508598)
Settings: patient-derived ovarian cancer cells, CellTiter-Glo viability, 144 h; at 1.25 µM; OCI-C5x cells; without rucaparib; active compounds read low

SMILES | viability
CNC(=O)c1ccc(N2C(=S)N(c3ccc(C#N)c(C(F)(F)F)c3)C(=O)C2(C)C)cc1F | 104% (inactive)
Cn1cncc1[C@@](N)(c1ccc(Cl)cc1)c1ccc2c(c1)c(-c1cccc(Cl)c1)cc(=O)n2C | 104% (inactive)
O=C(O)c1ccc2c(c1)nc(Nc1cccc(Cl)c1)c1ccncc12 | 91.5% (active)
CC(C)C[C@H](NC(=O)CNC(=O)c1cc(Cl)ccc1Cl)B(O)O | 6.01% (active)
CC1(C)CCC(c2ccc(Cl)cc2)=C(CN2CCN(c3ccc(C(=O)NS(=O)(=O)c4ccc(N[C@H](CCN5CCOCC5)CSc5ccccc5)c(S(=O)(=O)C(F)(F)F)c4)cc3)CC2)C1 | 15.2% (active)
C#Cc1cccc(Nc2ncnc3cc(OCCOC)c(OCCO)cc23)c1 | 95.1% (active)
CC(C)CC(=O)Nc1n[nH]c2c1CN(C(=O)C1CCN(C)CC1)C2(C)C | 113% (inactive)
C=CCn1c(=O)c2cnc(Nc3ccc(N4CCN(C)CC4)cc3)nc2n1-c1cccc(C(C)(C)O)n1 | 40.2% (active)
O=C(O)[C@H](Cc1c[nH]c2ccccc12)N1C(=O)c2ccccc2C1=O | 116% (inactive)
O=C(NC1CCNCC1)c1[nH]ncc1NC(=O)c1c(Cl)cccc1Cl | 13.9% (active)
CC(C)C[C@H](NC(=O)CNC(=O)c1cc(Cl)ccc1Cl)B1OC(=O)CC(CC(=O)O)(C(=O)O)O1 (stereo partly specified) | 5.13% (active)
